Measurements taken from PubChem BioAssay (NCI).
About 79,000 compounds went through this panel and 15% of them were active in at least one assay; those are over-represented in the sample as a whole. No stated cut-off is given here; in the data, active means growth inhibition above about 70%; inactive means the rest.

Tests used:
[1] = NCI Yeast Anticancer Drug Screen. Data for the rad50 strain (AID 155);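 further: 0% = growth of vehicle-only cultures of the same strain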; conditions: S. cerevisiae rad50 strain growth inhibition; at 50.0 µM; active compounds read high
Outline: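 Relative growth inhibition (compound vs vehicle) was measured in yeast with a defined repair-gene alteration.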

[2] = NCI Yeast Anticancer Drug Screen. Data for the mec2-1 strain (AID 157); conditions: S. cerevisiae mec2-1 strain, at 50.0 µM, active compounds read high
Outline: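 Readout is yeast growth inhibition, normalised to vehicle-treated controls, in the mec2-1 strain exposed to compound.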

[3] = NCI Yeast Anticancer Drug Screen. Data for the sgs1 mgt1 strain (AID 161);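 further: 0% = growth of cultures given vehicle only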; conditions: S. cerevisiae sgs1 mgt1 strain, at 50.0 µM, active compounds read high
Outline: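 This yeast growth screen uses a strain with defined DNA-repair lesions; compound-treated growth is compared with vehicle-treated growth.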

[4] = NCI Yeast Anticancer Drug Screen. Data for the cln2 rad14 strain (AID 165);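 further: 0% = growth equal to vehicle treated cultures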; conditions: S. cerevisiae cln2 rad14 strain, at 50.0 µM, active compounds read high
Outline: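 Relative to vehicle controls, growth inhibition of compound-treated cln2 rad14 yeast was recorded.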

[5] = NCI Yeast Anticancer Drug Screen. Data for the bub3 strain (AID 167); conditions: S. cerevisiae bub3 mutant strain, at 50.0 µM, active compounds read high
Outline: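 Screening used yeast with an engineered genetic alteration affecting cell cycle control. Compound-exposed cultures were compared with vehicle cultures, and reduced growth was taken as inhibition.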

[6] = NCI Yeast Anticancer Drug Screen. Data for the mlh1 rad18 strain (AID 175); conditions: S. cerevisiae mlh1 rad18 strain growth inhibition; at 50.0 µM; active compounds read high
Outline: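 Test agents were incubated with a yeast strain of defined genotype (DNA damage repair defect). Inhibition of growth was derived by comparison with vehicle-exposed cultures.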

Measured: growth inhibition

CCOC(=O)/N=c1/nc2ccn(C)c2c(NC(=O)OCC)s1
inactive: [1] 15.1% | [2] -3.5% | [3] -5% | [4] 11% | [5] 7.9% | [6] -15.8%

CCOC(=O)C1(C(O)(C2CC2)C2(C(=O)OCC)CC2)CC1
inactive: [1] -9.1% | [2] -11.6% | [3] -12.3% | [4] -29.9% | [5] 13.1% | [6] 5.45%

COc1cccc2cc[nH]c12
inactive: [1] 0.2% | [2] 11.2% | [3] -9.2% | [4] 10.8% | [5] 7.7% | [6] 8.6%

O=C(O)CNC(=O)Cc1ccccc1
inactive: [1] -29.8% | [2] -12.6% | [3] -1.1% | [4] 10.2% | [5] -38.6% | [6] -7.3%

CCOC(=O)CCC(NC(=O)c1ccc(N(C)C=O)cc1)C(=O)OCC (stereo unspecified)
inactive: [1] 10.9% | [2] -6.8% | [3] -0.55% | [4] -6.8% | [5] 6.45% | [6] 12.3%

COC1CC(N=[N+]=[N-])C(OC(=O)c2ccccc2)C(CBr)O1 (stereo unspecified)
inactive: [1] 22.4% | [2] 18.1% | [3] 22.6% | [4] -4.4% | [5] 7.4% | [6] 19.6%

Cc1ccc(C(C)C)cc1NC(=O)c1c(Cl)c(Cl)c(Cl)c(Cl)c1C(=O)O
inactive: [1] 14.6% | [2] 9.8% | [3] 23.9% | [4] -32.4% | [5] 6.45% | [6] 23.3%

CCOC(=O)C1SC(=Nc2ccc(Cl)c(Cl)c2)N=C1C (stereo unspecified)
inactive: [1] -29.9% | [2] -2.8% | [3] -6.4% | [4] 5.9% | [5] -11.7% | [6] -10.1%

CC(C)(C)C1CCC2c3c([nH]c4ccccc34)C3C(=O)N(c4ccc(C#N)cc4)C(=O)C3C2C1 (stereo unspecified)
inactive: [1] 53.3% | [2] 50.2% | [3] 54.9% | [4] 16.9% | [5] 38.6% | [6] 38.8%

CCc1ccc(C(C)=O)cc1
inactive: [1] 7.05% | [2] 41.5% | [3] 34.8% | [4] 3.5% | [5] -9.7% | [6] 52.6%

CCCCCCCCCCCCNC(=O)c1ccccc1O
inactive: [1] 13.2% | [2] 23.6% | [3] 17.9% | [4] 20.8% | [5] 10.6% | [6] 35.8%

N#CCCN(CCC#N)c1ccc(C=Nc2ccc(F)cc2)cc1
inactive: [1] 20% | [2] 9.65% | [3] 11.9% | [4] 15.8% | [5] 18.5% | [6] 45.2%

O=[N+]([O-])c1ccc(S(=O)(=O)N/N=C/C=C/c2ccccc2[N+](=O)[O-])cc1
inactive: [1] 5% | [2] -5.65% | [3] 7.35% | [4] -7.55% | [5] 16.4% | [6] 39.1%

O=S(=O)(O/C(=C(\OS(=O)(=O)C(F)(F)C(F)(F)C(F)(F)C(F)(F)F)c1ccccc1)c1ccccc1)C(F)(F)C(F)(F)C(F)(F)C(F)(F)F
inactive: [1] -6% | [2] -14.1% | [3] -23.4% | [4] -18.1% | [5] 7.9% | [6] -5.85%

c1ccc2c(c1)CCCC(N1CCOCC1)C2 (stereo unspecified)
inactive: [1] 2.3% | [2] 2.7% | [3] 16.9% | [4] 11.1% | [5] -24.3% | [6] 15.9%

CC(=O)N1C(=O)C(=O)c2ccccc21
inactive: [1] 5.9% | [2] -5.4% | [3] -4.8% | [4] -25% | [5] -1.5% | [6] 23.5%

CCOC(=O)C(C)(C)c1ccc(OC)cc1
inactive: [1] -14.2% | [2] -3.6% | [3] -8.6% | [4] -18.9% | [5] 2.6% | [6] -16.2%

Oc1ccc(NCc2ccccc2)cc1
inactive: [1] 32.9% | [2] 8.45% | [3] 16.9% | [4] -3.15% | [5] 21.6% | [6] 16.9%

O=C(CCC(NC(=O)OCc1ccccc1)C(=O)OCc1ccccc1)Nc1cccc(OCc2ccccc2)c1 (stereo unspecified)
inactive: [1] -16.2% | [2] -18.1% | [3] -1.15% | [4] -23.6% | [5] -20% | [6] -27.4%

O=[N+]([O-])C(C=Nc1ccccc1)C=Nc1ccccc1 (stereo unspecified)
inactive: [1] 6.35% | [2] -23% | [3] -2.85% | [4] -2.25% | [5] -13.4% | [6] 0.45%

CCCCc1c2c(nc3c1CCc1cc4cc5c(nc4nc1-3)-c1nc3c(c(CCCC)c1CC5)CCCC3)CCCC2
inactive: [1] 7.5% | [2] 24.9% | [3] 16.1% | [4] -45.7% | [5] 9.95% | [6] 29.4%

Cc1sc2nc3n(c(=O)c2c1C)N=C(c1ccccc1)CS3
inactive: [1] -29.4% | [2] -11.8% | [3] -33.3% | [4] 11.1% | [5] -31.4% | [6] -17.2%

NC1=NN(c2ccccc2)C(=O)C1C(=O)C(=O)Nc1ccc(Cl)c(Cl)c1 (stereo unspecified)
inactive: [1] -6.4% | [2] -23.8% | [3] 11.8% | [4] 0.15% | [5] 12.2% | [6] -6.2%

CC(=O)c1cccc(NC(=O)c2cccc(Cl)c2)c1
inactive: [1] -1.9% | [2] -4.3% | [3] 24.5% | [4] -16.1% | [5] 20.4% | [6] 20.9%

COc1ccc(OC)c(NC(=O)Nc2cccc(C(C)=O)c2)c1
inactive: [1] -12.2% | [2] 33.9% | [3] 33% | [4] -55.4% | [5] 35.2% | [6] 22.6%

C[n+]1cc(Br)c2ccccc2c1
inactive: [1] 4.05% | [2] -6.25% | [3] 3.4% | [4] -13.2% | [5] 1.4% | [6] 3.45%

O=C(O)Cc1nc(Cl)ccc1Cl
inactive: [1] 16.1% | [2] -7.2% | [3] -0.3% | [4] -15.2% | [5] -1.25% | [6] -1.1%

O=C(c1ccccc1)c1c(-c2ccccc2)sc2nc3ccccc3nc12
inactive: [1] 3% | [2] 18.3% | [3] 3.2% | [4] 29.1% | [5] 2.65% | [6] 11.2%

COc1ccc(OCC(C)(C)O)cc1
inactive: [1] -12.6% | [2] -0.4% | [3] 5.6% | [4] 0.2% | [5] -11.2% | [6] -2.55%

Cc1ccc(-n2ncc3c(N)ncnc32)cc1
inactive: [1] 10.2% | [2] 12.4% | [3] 2.6% | [4] -19% | [5] -7.8% | [6] -14.2%

Cc1c(C)c(CSC#N)c(C)c(C)c1CSC#N
inactive: [1] 53.8% | [2] -13.6% | [3] -10.1% | [4] -1.9% | [5] 8.2% | [6] 8.55%

Cn1cc(NC(=O)c2cc(NC(=O)CCCCCC(=O)Nc3cc(C(=O)Nc4cc(C(=O)NCCC(=N)N)n(C)c4)n(C)c3)cn2C)cc1C(=O)NCCC(=N)N
inactive: [1] -14.1% | [2] -14.9% | [3] -17.6% | [4] -1.35% | [5] -24.4% | [6] -3.6%

N#Cc1nc(Cc2ccccc2)oc1N
inactive: [1] 27.3% | [2] 9.2% | [3] -22% | [4] 18.4% | [5] -26.1% | [6] -22.6%

CCN1C(=O)N(C)C(O)c2c1nc1ccccn1c2=O (stereo unspecified)
inactive: [1] -14.1% | [2] -8.35% | [3] -33.4% | [4] 3.65% | [5] -15.7% | [6] -19.6%

Clc1ccc(N=Cc2ccc(C=Nc3ccc(Cl)c(Cl)c3)cc2)cc1Cl
inactive: [1] -7.7% | [2] -21.8% | [3] 15.7% | [4] 11% | [5] 16.9% | [6] 11.6%

Cc1c(Cl)cccc1NC(=O)OCCCc1ccccc1
inactive: [1] 1.5% | [2] 10.2% | [3] 15.6% | [4] -9.45% | [5] 9.35% | [6] 10.2%

COC(=O)C(C(=O)C(=O)Nc1nc2ccc(OC)cc2s1)c1cnc2ccccc2n1 (stereo unspecified)
inactive: [1] -13.2% | [2] -23.2% | [3] -45% | [4] 22.6% | [5] -7.5% | [6] -6.15%

CN(C)CCn1cnc2sc3ccccc3c21
inactive: [1] -8.35% | [2] -15.5% | [3] -23.8% | [4] 24% | [5] -6.35% | [6] -23.8%

N#CN(Cc1ccccc1)Cc1ccccc1
inactive: [1] -1.25% | [2] 23.7% | [3] 7.75% | [4] 0.6% | [5] 10.7% | [6] 4%

CCN(CC)C(=O)Oc1cc(C)c([N+](C)(C)C)cc1C(C)C
inactive: [1] 10.1% | [2] 6.7% | [3] 13.2% | [4] 17.8% | [5] 24.6% | [6] -27.7%

Cc1ccc(C(c2ccc(C)c(C)c2)C(O)C(O)C(O)CO)cc1C (stereo unspecified)
inactive: [1] 20% | [2] -2.25% | [3] 0.65% | [4] 12.9% | [5] 6.7% | [6] 8.85%
